Experimental findings from PubChem BioAssay (Tox21) are described below.

The structures appear in SMILES notation. “And” between values parts separate entries of the source, which are not always exact repeats. Identical values can stand only once. Results filed as inconclusive are left out. The source holds several records for some structures; these can differ, active in one and inactive in another. The source made the active and inactive calls. Unless noted, calls come from the whole dose curve; as a rule, active = well fitted curve in the direction sought with a large enough effect in the repeat runs; inconclusive = weak or mixed curves; inactive = no such curve, though single readings can be large; an effect the other way counts as inactive or inconclusive.

Experiment [1] in a line: qHTS assay to identify small molecule antagonists of the glucocorticoid receptor (GR) signaling pathway - cell viability counter screen (AID 720693). Note: nearly all actives have a fitted effect of over 55% in size.
Experiment [2] is described as follows: qHTS assay for identifying genotoxic compounds that show differential cytotoxicity against isogenic chicken DT40 cell lines with known DNA damage response pathways - wild type cell line (AID 743012). Note: nearly all actives have a fitted effect of over 60% in size. Note: potency is the fitted concentration of half-maximal effect. In outline: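 Luminescent ATP viability signal (CellTiter-Glo, 30 min RT) recorded after wild type DT40 cells were incubated with compounds for 40 h at 37 C/5% CO2.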
(In general: qHTS replaces the single test concentration by a dilution series.)

Experiment [3] can be described thus: qHTS assay for identifying genotoxic compounds that show differential cytotoxicity against isogenic chicken DT40 cell lines with known DNA damage response pathways - Rev3 mutant cell line (AID 743014). Note: nearly all actives have a fitted effect of over 55% in size. Note: potency is the fitted concentration of half-maximal effect.
Experiment [4] in a line: qHTS assay for identifying genotoxic compounds that show differential cytotoxicity against isogenic chicken DT40 cell lines with known DNA damage response pathways - Rad54/Ku70 mutant cell line (AID 743015). Note: nearly all actives have a fitted effect of over 60% in size. Note: potency is the fitted concentration of half-maximal effect.
The nature of experiment [5]: qHTS assay to identify small molecule antagonists of the androgen receptor (AR) signaling pathway - cell viability counter screen (AID 743033; note: nearly all actives have a fitted effect of over 45% in size).
The nature of experiment [6]: qHTS assay to identify small molecule antagonists of the androgen receptor (AR) signaling pathway using the MDA cell line - cell viability counter screen (AID 743041; note: nearly all actives have a fitted effect of over 45% in size). In outline:
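Compound exposure lasted 16 h at 37C in MDA-kb2 AR-luc cells stimulated with R1881. Protease-based CellTiter-Fluor reagent was applied for the final 30 min and fluorescence measured.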

A short description of experiment [7]: qHTS assay to identify small molecule antagonists of the thyroid receptor (TR) signaling pathway - cell viability counter screen (AID 743064). Note: nearly all actives have a fitted effect of over 50% in size. Note: potency is the fitted concentration of half-maximal effect. In outline:
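In-well cytotoxicity read by CellTiter-Fluor (30 min, 37 C) following 23.5 h exposure of GH3 cells bearing a TRE-luciferase sensor. Compounds were added alongside 1 nM (final) T3 to drive TR transactivation.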

Experiment [8] can be described thus: qHTS assay to identify small molecule antagonists of the thyroid receptor (TR) signaling pathway (AID 743065). Note: nearly all actives have a fitted effect of over 55% in size. Note: potency is the fitted concentration of half-maximal effect. In outline:
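GH3.TRE-Luc rat pituitary cells (two TREs driving luciferase) were dosed with compound, then stimulated with 1 nM T3 (final) for 23.5 h at 37 C. ONE-Glo luminescence was the read-out, with CellTiter-Fluor fluorescence as the cytotoxicity counter-screen.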

The test system of experiment [9] is thyroid hormone receptor (rat, GH3 cells). As to the kind of experiment: qHTS assay to identify small molecule agonists of the thyroid receptor (TR) signaling pathway (AID 743066; calls by dose curve).
The target of experiment [10] is Estrogen receptor (Homo sapiens) (UniProt P03372). As to the kind of experiment: qHTS assay to identify small molecule antagonists of the estrogen receptor alpha (ER-alpha) signaling pathway (AID 743069; active = well fitted curve in the direction sought with a large enough effect in the signal ratio in the repeat runs, not every such curve was filed as active; the % refers to the signal ratio). The gist of the method:
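In this cell-based reporter format, GripTite HEK293 cells harbouring ER-alpha-UAS-bla were grown overnight with 2% charcoal-stripped FBS, dosed with DMSO-dissolved compounds, then challenged with 17beta-estradiol. After 18 hr at 37C, beta-lactamase activity was detected by FRET fluorescence.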

A short description of experiment [11]: qHTS assay to identify small molecule antagonists of the estrogen receptor alpha (ER-alpha) signaling pathway - cell viability counter screen (AID 743074; calls by dose curve; note: nearly all actives have a fitted effect of over 45% in size).
Experiment [12] concerns the target Estrogen receptor (Homo sapiens) (UniProt P03372). As to the kind of experiment: qHTS assay to identify small molecule agonists of the estrogen receptor alpha (ER-alpha) signaling pathway (AID 743075; calls by dose curve).
Experiment [13] has the same target. As to the kind of experiment: qHTS assay to identify small molecule agonists of the estrogen receptor alpha (ER-alpha) signaling pathway using the BG1 cell line (AID 743079). Note: nearly all actives have a fitted effect of over 20% in size. Note: potency is the fitted concentration of half-maximal effect.
Experiment [14] in a line: qHTS assay to identify small molecule antagonists of the estrogen receptor alpha (ER-alpha) signaling pathway using the BG1 cell line (AID 743080; calls by dose curve;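 note: BG1 cells stimulated with 17beta-estradiol alongside compound; series mostly up to about 70 µM; nearly all actives have a fitted effect of over 25% in size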). The gist of the method: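 Readout is ONE-Glo luminescence, taken 30 min at room temperature after reagent addition, preceded by a CellTiter-Fluor viability read; BG1-Luc-4E2 cells had received compound and 17beta-estradiol for 21.5 h at 37 C.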

Experiment [15] can be described thus: qHTS assay to identify small molecule antagonists of the estrogen receptor alpha (ER-alpha) signaling pathway using the BG1 cell line - cell viability counter screen (AID 743081).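 Note: compound given together with 17beta-estradiol as the ER stimulus; series mostly up to about 70 µM; nearly all actives have a fitted effect of over 45% in size.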
The target of experiment [16] is Aromatase (Homo sapiens) (UniProt P11511). As to the kind of experiment: qHTS assay to identify aromatase inhibitors (AID 743083). Note: series mostly up to about 70 µM; nearly all actives have a fitted effect of over 55% in size.
Experiment [17] concerns the target Androgen receptor (Homo sapiens) (UniProt P10275). Description: qHTS assay to identify small molecule antagonists of the androgen receptor (AR) signaling pathway (AID 743035; active = well fitted inhibition curve with a large enough effect in the signal ratio in the repeat runs, not every such curve was filed as active; the % refers to the signal ratio). In outline:
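Quantitative HTS of the Tox21 10K library used HEK293 AR-UAS-bla cells stimulated with R1881 alongside compound for 16 h at 37C, followed by beta-lactamase FRET detection (LiveBLAzer B/G, 2 h, RT).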

Experiment [18] shares this target. As to the kind of experiment: qHTS assay to identify small molecule agonists of the androgen receptor (AR) signaling pathway using the MDA cell line (AID 743040; note: nearly all actives have a fitted effect of over 20% in size). The gist of the method: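 Testing was done with the MDA-kb2 AR-luc line, a human breast carcinoma stably transfected with MMTV-luciferase containing AR and GR response elements. Cells were exposed 16 h at 37C before ONE-Glo luminescence detection.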

Experiment [19] shares this target. Description: qHTS assay to identify small molecule antagonists of the androgen receptor (AR) signaling pathway using the MDA cell line (AID 743042; note: nearly all actives have a fitted effect of over 55% in size). The gist of the method: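 MDA-kb2 breast carcinoma cells carrying MMTV-luciferase (AR/GR responsive) were co-treated with compounds and the agonist R1881 for 16 h at 37C. Inhibition read as ONE-Glo luminescence; CellTiter-Fluor fluorescence measured in parallel for cytotoxicity.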

Androgen receptor (Homo sapiens), sequence (P10275 whole entry, looked up): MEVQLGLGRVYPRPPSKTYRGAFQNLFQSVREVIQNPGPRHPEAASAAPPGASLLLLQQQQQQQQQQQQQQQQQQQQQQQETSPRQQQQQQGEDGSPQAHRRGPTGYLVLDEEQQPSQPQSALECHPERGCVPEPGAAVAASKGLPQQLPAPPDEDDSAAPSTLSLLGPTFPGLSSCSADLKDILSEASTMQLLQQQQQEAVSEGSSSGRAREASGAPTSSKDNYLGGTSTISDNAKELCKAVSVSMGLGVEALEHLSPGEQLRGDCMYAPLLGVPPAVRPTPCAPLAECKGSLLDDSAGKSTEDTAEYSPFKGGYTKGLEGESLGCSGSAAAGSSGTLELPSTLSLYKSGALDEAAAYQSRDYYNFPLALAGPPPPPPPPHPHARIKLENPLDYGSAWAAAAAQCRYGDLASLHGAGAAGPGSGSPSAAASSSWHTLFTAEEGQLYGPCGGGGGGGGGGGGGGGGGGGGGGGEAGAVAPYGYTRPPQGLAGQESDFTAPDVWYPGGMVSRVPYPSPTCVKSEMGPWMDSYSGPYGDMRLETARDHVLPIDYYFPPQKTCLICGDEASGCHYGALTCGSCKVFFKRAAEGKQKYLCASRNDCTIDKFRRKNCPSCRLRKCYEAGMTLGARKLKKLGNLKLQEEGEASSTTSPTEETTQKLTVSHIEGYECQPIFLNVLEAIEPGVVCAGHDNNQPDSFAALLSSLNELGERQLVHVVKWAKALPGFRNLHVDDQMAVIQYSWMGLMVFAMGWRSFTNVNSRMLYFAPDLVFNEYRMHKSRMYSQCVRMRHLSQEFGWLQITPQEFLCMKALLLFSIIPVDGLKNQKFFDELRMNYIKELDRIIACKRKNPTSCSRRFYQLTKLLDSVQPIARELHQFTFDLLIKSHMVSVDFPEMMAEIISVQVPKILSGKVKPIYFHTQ
Estrogen receptor (Homo sapiens), sequence (P03372 whole entry, looked up): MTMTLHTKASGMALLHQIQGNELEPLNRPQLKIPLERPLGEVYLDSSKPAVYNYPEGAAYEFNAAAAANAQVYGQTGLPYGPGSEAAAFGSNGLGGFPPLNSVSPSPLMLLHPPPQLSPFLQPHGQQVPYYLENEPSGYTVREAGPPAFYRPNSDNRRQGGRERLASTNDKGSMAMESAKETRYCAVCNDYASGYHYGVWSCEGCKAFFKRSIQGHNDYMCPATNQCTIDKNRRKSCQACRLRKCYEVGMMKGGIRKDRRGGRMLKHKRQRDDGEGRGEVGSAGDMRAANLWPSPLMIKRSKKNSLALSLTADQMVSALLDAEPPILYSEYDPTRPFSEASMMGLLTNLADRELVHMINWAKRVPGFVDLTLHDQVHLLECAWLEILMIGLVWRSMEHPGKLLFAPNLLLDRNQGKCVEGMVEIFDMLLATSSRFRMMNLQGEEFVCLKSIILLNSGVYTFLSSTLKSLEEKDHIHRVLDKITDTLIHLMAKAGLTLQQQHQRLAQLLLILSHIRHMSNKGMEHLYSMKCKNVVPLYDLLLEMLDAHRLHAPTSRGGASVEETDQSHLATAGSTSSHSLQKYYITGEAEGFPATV
Aromatase (Homo sapiens), sequence (P11511 whole entry, looked up): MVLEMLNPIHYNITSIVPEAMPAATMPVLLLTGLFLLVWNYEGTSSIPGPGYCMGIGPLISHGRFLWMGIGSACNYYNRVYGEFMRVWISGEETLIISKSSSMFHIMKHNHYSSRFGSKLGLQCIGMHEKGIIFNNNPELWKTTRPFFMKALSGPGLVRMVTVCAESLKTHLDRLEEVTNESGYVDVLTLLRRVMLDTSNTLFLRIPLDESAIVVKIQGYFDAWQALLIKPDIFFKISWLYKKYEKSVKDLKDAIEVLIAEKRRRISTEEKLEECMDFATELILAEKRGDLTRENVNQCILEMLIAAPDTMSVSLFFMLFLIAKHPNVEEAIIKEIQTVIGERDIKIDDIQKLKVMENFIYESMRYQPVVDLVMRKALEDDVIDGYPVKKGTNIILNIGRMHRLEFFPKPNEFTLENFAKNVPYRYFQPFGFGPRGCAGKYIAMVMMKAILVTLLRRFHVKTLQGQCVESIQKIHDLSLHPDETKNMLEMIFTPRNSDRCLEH

On to `CCc1cc(Cl)c(OC)c(C(=O)NC[C@@H]2CCCN2CC)c1O`, for which the call in [1], in experiment [5], in experiment [9], in experiment [12] and in [14] was inactive. The Potency is 5.96 µM (active) and 8.04 µM (active) and 6.68 µM (active) in [2]; 7.5 µM (active) and 9.02 µM (active) and 9.44 µM (active) in experiment [3]; 11.9 µM (active) and 10.1 µM (active) in experiment [4]; 23.7 µM (active) and 7.5 µM (active) in experiment [7]; 23.7 µM (active) and 11.4 µM (active) and 11.9 µM (active) in experiment [8]; 10.6 µM (active) and inactive in experiment [13]. Besides, the Potency result in experiment [6], in experiment [10], in experiment [11], in experiment [15] and in experiment [16] was “inactive” each time.
On to `CCOc1ccc(OCC)c(Cl)c1`, for which the molecule was called inactive in experiment [1], in experiment [5], in experiment [9], in experiment [12] and in experiment [14]. In addition, the Potency entry in [2], in experiment [3], in [4], in experiment [6], in [7] and in experiment [8] was “inactive” in each case. Also, the Potency entry in experiment [10], in experiment [11], in experiment [13], in [15] and in experiment [16] was “inactive” throughout.
With `CC1=C(CC(=O)O)c2cc(F)ccc2/C1=C\c1ccc(S(C)(=O)=O)cc1`, the call in experiment [1], in [5], in [19], in [9], in experiment [12] and in experiment [14] was inactive. The Potency entry in experiment [2], in [3], in experiment [4], in experiment [17], in experiment [18] and in experiment [6] was “inactive” in each case. Moreover, the Potency result in [7], in [8], in experiment [10], in experiment [11], in experiment [13] and in experiment [15] was “inactive” each time. For the same molecule, the Potency result in [16] was “inactive”.
For the molecule `CCN(CC)CC1CCCCN1CC(=O)N1c2ccccc2C(=O)Nc2cccnc21` (configuration not stated), the molecule was called inactive in experiment [1], in experiment [5], in experiment [9], in experiment [12] and in [14]. The Potency entry in experiment [2], in experiment [3], in experiment [4], in [6], in experiment [7] and in [8] was “inactive” in each case. Also, the Potency result in experiment [10], in experiment [11], in experiment [13], in experiment [15] and in [16] was “inactive” each time.
Take `CC1=C(O)C(=O)OC1C` (configuration not stated): the molecule was classed as inactive in experiment [1], in [5] and in [9]. Moreover, the Potency result in experiment [2], in experiment [3], in experiment [4], in [6], in experiment [7] and in experiment [8] was “inactive” each time. For the same molecule, the Potency entry in [11], in [15] and in experiment [16] was “inactive” throughout.
Take `CC1CN(c2ccccc2)NC1=O` (configuration not stated): the result in [1], in experiment [5] and in experiment [9] was inactive. For the same molecule, the Potency entry in [2], in [3], in experiment [4], in [6], in experiment [8] and in [11] was “inactive” each time. In addition, the Potency entry in experiment [15] and in [16] was “inactive” each time.
For `NC/C=C/C(=O)O`, the molecule was called inactive in [1], in [5] and in experiment [9]. Further, the Potency result in experiment [2], in [3], in [4], in experiment [6], in experiment [7] and in experiment [8] was “inactive” each time. For the same molecule, the Potency result in experiment [11], in [15] and in [16] was “inactive” throughout.
As for `C=CC1CO1` (configuration not stated), the call in experiment [1], in experiment [5] and in [9] was inactive. In addition, the Potency entry in [2], in experiment [3], in experiment [4], in [6], in experiment [8] and in experiment [11] was “inactive” throughout. Further, the Potency result in experiment [15] and in experiment [16] was “inactive” each time.
Take `CC(C)C[C@H](NC(=O)OCC1c2ccccc2-c2ccccc21)C(=O)O`: the molecule was called inactive in experiment [1], in experiment [5] and in experiment [9]. In addition, the Potency entry in [2], in experiment [3], in experiment [6], in experiment [11], in [15] and in experiment [16] was “inactive” in each case.
